Experimental findings from PubChem BioAssay (Tox21) are described below.

A number with no mark means an inactive call. Records with an inconclusive call do not appear. Calls of active or inactive are those of the source. Unless noted, the call rests on the fitted dose curve; in most records, active means well fitted curve in the direction sought with a large enough effect in the repeat runs; inconclusive means weak or mixed curves; inactive means no such curve, though single readings can be large; an effect the other way counts as inactive or inconclusive.

The nature of test [1]: qHTS assay to identify small molecule antagonists of the androgen receptor (AR) signaling pathway using the MDA cell line in the presence of 0.5 nM R1881 - cell viability counter screen (AID 1259242). Further: nearly all actives have a fitted effect of over 45% in size. In outline:
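MDA-kb2 cells (MMTV-luciferase, AR/GR responsive) were treated with compounds plus 0.5 nM R1881 (final) for 16 hr at 37C, 0% CO2. Viability was then read in the same wells as live-cell protease fluorescence (CellTiter-Fluor, 30 min).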

The target in test [2] is Estrogen receptor (Homo sapiens) (UniProt P03372). Nature of the test: qHTS assay to identify small molecule antagonists of the estrogen receptor alpha (ER-alpha) signaling pathway using the BG1 cell line in the presence of 0.1 nM 17-beta-estradiol (AID 1259244). Further: nearly all actives have a fitted effect of over 50% in size. Put shortly:
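VM7Luc4E2 cells (endogenous full-length ER-alpha, 4×ERE-luciferase), kept 5 days in phenol red-free, charcoal-stripped FBS medium; 4,000 cells/well. Compounds added with 0.1 nM (final) 17beta-estradiol, 22 hr at 37C; luminescence read with ONE-Glo after 30 min.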

The nature of test [3]: qHTS assay to identify small molecule HDAC inhibitors (AID 1259364). Further: top concentration of the series differs between compounds; nearly all actives have a fitted effect of over 45% in size. In outline:
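Wild-type HCT-116 cells, plated overnight at 37 C, exposed to compounds 2 hr at 37 C; luminogenic HDAC-Glo substrate then added 30 min at room temperature. Luminescence reports relative endogenous class I/II HDAC activity.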

Test [4] is described as follows: qHTS assay to identify small molecule HDAC inhibitors - cell viability counter screen (AID 1259365). Further: series mostly up to about 92 µM; nearly all actives have a fitted effect of over 50% in size. Put shortly: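 After overnight seeding at 1,500 cells per well, wild-type HCT-116 cultures took up compounds in DMSO for 2hr at 37 C. Viable cell content came from luminescence with CellTiter-Glo.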
The nature of test [5]: qHTS assay to identify small molecule agonists of the sonic hedgehog signaling (Shh) pathway - cell viability counter screen (AID 1259366). Further: nearly all actives have a fitted effect of over 50% in size. Put shortly:
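Same-well cytotoxicity read. Gli1-Luc reporter 3T3 cells; compounds 24hr, 37C/5% CO2; CellTiter-Fluor fluorescence.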

Test [6] in a line: qHTS assay to identify small molecule antagonists of the sonic hedgehog signaling (Shh) pathway - cell viability counter screen (AID 1259367). Further: nearly all actives have a fitted effect of over 55% in size. In outline: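 NIH/3T3-derived Gli1-Luc reporter cells, 2,000/well, plated 4 hr before compound addition, then stimulated with conditioned medium for 24 hr at 37C. Viability measured in the same wells by CellTiter-Fluor fluorescence, reagent added at 23 hr for 1 hr.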

The nature of test [7]: qHTS assay to identify small molecule agonists of the sonic hedgehog signaling (Shh) pathway (AID 1259368; calls by dose curve;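 further: NIH/3T3-derived 3T3Gli1-Luc cells carrying a stable Gli1-driven firefly luciferase reporter; series mostly up to about 92 µM; nearly all actives have a fitted effect of over 15% in size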). In outline: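 NIH/3T3-derived 3T3Gli1-Luc cells with stably integrated Gli1-driven firefly luciferase, 2,000 cells/well, compounds added after 4 hr. Incubated 24 hr at 37C, 5% CO2; luminescence read after 30 min with luciferase reagent at room temperature.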
Test [8] is described as follows: qHTS assay to identify small molecule antagonists of the sonic hedgehog signaling (Shh) pathway (AID 1259369; calls by dose curve; further: nearly all actives have a fitted effect of over 45% in size). Put shortly: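 NIH/3T3-derived Gli1-Luc reporter cells plated 4 h, dosed with compound, then stimulated with conditioned medium for 24 h at 37 C. Firefly luciferase luminescence read after 30 min with detection reagent at room temperature.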
The target of test [9] is Estrogen receptor beta (Homo sapiens) (UniProt Q92731). Nature of the test: qHTS assay to identify small molecule agonists of the estrogen receptor beta (ER-beta) signaling pathway (AID 1259377; active means well fitted activation curve with a large enough effect in the signal ratio in the repeat runs, not every such curve was filed as active; the % refers to the signal ratio). Put shortly:
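Read-out: beta-lactamase FRET fluorescence. Cell line: ER-beta-UAS-bla HEK293T in 2% charcoal-stripped FBS. Exposure: 16 hr at 37C. Substrate step: 2 h at room temperature.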

The target is the same in test [10]. Nature of the test: qHTS assay to identify small molecule antagonists of the estrogen receptor beta (ER-beta) signaling pathway (AID 1259378; active means well fitted inhibition curve with a large enough effect in the signal ratio in the repeat runs, not every such curve was filed as active; the % refers to the signal ratio). In outline:
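ER-beta-UAS-bla HEK293T cells in 2% charcoal-stripped FBS medium treated with compound plus 1nM final 17-beta-estradiol for 16 hr at 37C. Beta-lactamase reporter read by FRET substrate fluorescence after 2 hours at room temperature.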

The nature of test [11]: qHTS assay to identify small molecule agonists of the androgen receptor (AR) signaling pathway in the presence of an antagonist - cell viability counter screen (AID 1259379).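 Further: MDA-kb2 human breast cancer cells carrying an MMTV luciferase reporter; series mostly up to about 92 µM; nearly all actives have a fitted effect of over 25% in size.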 Put shortly:
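MDA-kb2 cells (MMTV-luciferase, AR/GR), 3,000/well, 5 h attachment, then 3.0 µM nilutamide (final) and compounds at 15 concentrations. Viability by CellTiter-Fluor fluorescence after 16 h at 37 °C, 0% CO2, in the reporter wells.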

A short description of test [12]: qHTS assay to identify small molecule agonists of the estrogen receptor beta (ER-beta) signaling pathway - cell viability counter screen (AID 1259380). Further: nearly all actives have a fitted effect of over 30% in size. Further: potency means the concentration at half of the fitted maximal effect. Put shortly: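 ER-beta-UAS-bla HEK293T cells in medium with 2% charcoal-stripped FBS, pre-incubated 6 hr, then treated 16 hr at 37C. Cytotoxicity read in the same wells by CellTiter-Glo luminescence after 30 min at room temperature.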

A short description of test [13]: qHTS assay to identify small molecule antagonists of the estrogen receptor beta (ER-beta) signaling pathway - cell viability counter screen (AID 1259382). Further: series mostly up to about 92 µM; nearly all actives have a fitted effect of over 55% in size. Put shortly:
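ER-beta-UAS-bla HEK293T cells in 2% charcoal-stripped FBS medium, treated with compound plus 1 nM 17-beta-estradiol for 16 h at 37C. Viability read by CellTiter-Glo luminescence after 30 min at room temperature in the same wells.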

Test [14] deals with Estrogen receptor (Homo sapiens) (UniProt P03372). Nature of the test: qHTS assay to identify small molecule agonists of the estrogen receptor alpha (ER-alpha) signaling pathway in the presence of an antagonist (AID 1259383; calls by dose curve; further: top concentration of the series differs between compounds; nearly all actives have a fitted effect of over 15% in size). In outline: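 VM7Luc4E2 cells express endogenous full-length ER-alpha with an ERE-luciferase reporter and were hormone-deprived for 5 days. Compounds at 15 concentrations were added with 10.0nM ICI-182,780 for 22hr at 37C. Luminescence was read with ONE-Glo.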

The nature of test [15]: qHTS assay to identify small molecule agonists or antagonists of the thyroid stimulating hormone receptor (TSHR) signaling pathway - wild type cell line counter screen (AID 1259384; calls by dose curve). In outline:
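Wild-type Hek293 cells, 800/well, 18 h at 37C, then compound with Ro20-1724 for 30 min RT. cAMP by HTRF (cAMP-d2/anti-cAMP cryptate), 1 h RT, fluorescence read. 15 concentrations, triplicates.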

Test [16] addresses Thyrotropin receptor (Homo sapiens) (UniProt P16473). Nature of the test: qHTS assay to identify small molecule antagonists of the thyroid stimulating hormone receptor (TSHR) signaling pathway (AID 1259385; calls by dose curve; further: nearly all actives have a fitted effect of over 20% in size). In outline: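 TSHR-HEK293 cells (800/well) plated 18 h, then compounds with Ro20-1724 and TSH at 1.5 ng/mL final, 30 min at room temperature. cAMP quantified by HTRF (cAMP-d2/anti-cAMP-cryptate, 1 h); 15 concentrations in triplicate.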

Test [17] can be described thus: qHTS assay to identify small molecule agonists of the estrogen receptor alpha (ER-alpha) signaling pathway in the presence of an antagonist - cell viability counter screen (AID 1259386).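 Further: series mostly up to about 92 µM; cells exposed to compounds for 22 h at 37 °C before the viability read; nearly all actives have a fitted effect of over 30% in size.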 Put shortly: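 Cell viability in VM7Luc4E2 cells (endogenous full-length ER-alpha) measured by CellTiter-Fluor fluorescence in the same wells as the luciferase screen. Cells pre-cultured 5 days in charcoal-stripped serum, then treated 22 h with compounds at 15 concentrations plus 10.0nM ICI-182,780.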

Thyrotropin receptor (Homo sapiens), sequence (P16473 whole entry, looked up): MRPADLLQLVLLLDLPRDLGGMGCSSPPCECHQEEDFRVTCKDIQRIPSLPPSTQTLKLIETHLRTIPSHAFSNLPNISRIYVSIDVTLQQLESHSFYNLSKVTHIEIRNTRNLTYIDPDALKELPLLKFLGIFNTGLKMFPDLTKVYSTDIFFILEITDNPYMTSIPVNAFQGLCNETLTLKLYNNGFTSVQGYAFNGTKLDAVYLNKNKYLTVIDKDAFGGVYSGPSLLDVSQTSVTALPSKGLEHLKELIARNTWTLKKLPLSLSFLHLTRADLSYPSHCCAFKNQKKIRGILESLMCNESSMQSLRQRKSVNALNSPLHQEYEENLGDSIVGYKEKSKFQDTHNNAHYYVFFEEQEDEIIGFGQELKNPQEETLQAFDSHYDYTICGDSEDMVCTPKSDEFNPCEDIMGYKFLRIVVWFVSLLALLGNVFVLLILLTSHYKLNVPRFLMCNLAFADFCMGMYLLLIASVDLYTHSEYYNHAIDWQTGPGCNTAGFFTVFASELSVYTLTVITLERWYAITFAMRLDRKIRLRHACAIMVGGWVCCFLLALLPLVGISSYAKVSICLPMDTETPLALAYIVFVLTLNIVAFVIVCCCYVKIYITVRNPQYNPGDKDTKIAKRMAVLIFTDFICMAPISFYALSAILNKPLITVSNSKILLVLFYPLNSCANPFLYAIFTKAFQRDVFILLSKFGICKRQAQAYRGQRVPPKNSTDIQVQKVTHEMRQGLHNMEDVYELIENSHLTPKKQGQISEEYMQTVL
Estrogen receptor (Homo sapiens), sequence (P03372 whole entry, looked up): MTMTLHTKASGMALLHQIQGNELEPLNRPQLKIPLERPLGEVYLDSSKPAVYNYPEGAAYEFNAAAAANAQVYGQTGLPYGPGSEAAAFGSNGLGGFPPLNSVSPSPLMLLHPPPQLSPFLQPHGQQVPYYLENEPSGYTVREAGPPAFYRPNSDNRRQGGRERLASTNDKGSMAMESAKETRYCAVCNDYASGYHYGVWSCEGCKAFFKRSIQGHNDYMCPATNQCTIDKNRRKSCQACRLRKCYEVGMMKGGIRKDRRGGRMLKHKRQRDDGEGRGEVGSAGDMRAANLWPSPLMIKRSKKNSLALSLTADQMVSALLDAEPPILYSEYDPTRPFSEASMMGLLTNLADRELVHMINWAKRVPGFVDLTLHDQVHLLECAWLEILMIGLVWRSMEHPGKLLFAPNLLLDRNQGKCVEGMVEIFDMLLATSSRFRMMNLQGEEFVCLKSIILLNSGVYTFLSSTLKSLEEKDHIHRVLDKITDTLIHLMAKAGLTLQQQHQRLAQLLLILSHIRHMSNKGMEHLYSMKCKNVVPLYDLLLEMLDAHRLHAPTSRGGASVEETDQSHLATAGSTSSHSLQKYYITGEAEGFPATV
Estrogen receptor beta (Homo sapiens), sequence (Q92731 whole entry, looked up): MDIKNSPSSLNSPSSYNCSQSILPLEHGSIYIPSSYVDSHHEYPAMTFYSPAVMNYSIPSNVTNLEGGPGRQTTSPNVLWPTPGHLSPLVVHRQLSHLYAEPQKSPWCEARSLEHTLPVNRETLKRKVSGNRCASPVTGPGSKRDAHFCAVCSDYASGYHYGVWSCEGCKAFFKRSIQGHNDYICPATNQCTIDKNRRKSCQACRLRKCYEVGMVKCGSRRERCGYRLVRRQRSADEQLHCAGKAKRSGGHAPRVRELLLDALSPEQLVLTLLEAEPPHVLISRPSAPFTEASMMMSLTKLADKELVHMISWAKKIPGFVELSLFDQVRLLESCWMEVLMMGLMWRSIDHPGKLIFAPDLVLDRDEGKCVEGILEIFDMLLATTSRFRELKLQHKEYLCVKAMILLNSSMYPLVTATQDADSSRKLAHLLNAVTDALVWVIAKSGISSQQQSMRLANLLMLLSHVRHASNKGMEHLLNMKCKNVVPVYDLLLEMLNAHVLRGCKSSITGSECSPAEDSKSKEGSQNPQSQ

For the compound `Cc1ccc2ccc3cccc4ccc1c2c34`, the Potency entry in test [1], in test [2], in test [3], in [4], in [5] and in test [6] was “inactive” in each case. For the same compound, the Potency result in [7], in test [8], in test [9], in test [10], in test [11] and in test [13] was “inactive” each time. Further, the Potency result in [14], in [16] and in test [17] was “inactive” throughout. The Potency in test [12] was 24.3 µM (active). In [15], the result was inactive.

Regarding `O=C1OC(=O)c2cccc3cccc1c23`, the Potency result in test [1], in test [2], in test [3], in [4], in test [5] and in test [6] was “inactive” throughout. In addition, the Potency result in test [7], in test [8], in test [9], in [10], in [11] and in test [12] was “inactive” each time. Moreover, the Potency entry in test [13], in [14] and in test [16] was “inactive” throughout. In [15], the result was inactive.

For `CCOC(=O)COc1ccc(C)cc1`, the Potency result in test [1], in test [2], in [3], in test [4], in test [5] and in test [6] was “inactive” in each case. The Potency result in test [7], in test [8], in [9], in test [10], in test [11] and in test [12] was “inactive” throughout. Besides, the Potency entry in test [13] and in [16] was “inactive” in each case. For the same compound, the compound was classed as inactive in test [15].

Take `CC(C)C(=O)OCc1ccccc1`: the Potency entry in test [1], in test [2], in test [3], in test [4], in test [5] and in [6] was “inactive” throughout. Besides, the Potency entry in test [7], in [8], in test [9], in test [10], in test [11] and in [12] was “inactive” throughout. Further, the Potency result in [13], in test [14], in test [16] and in [17] was “inactive” each time. The result in test [15] was inactive.

Turning to `CCc1c(C(=O)O)c(=O)cnn1-c1ccc(Cl)cc1`, the Potency result in test [1], in [2], in [3], in test [4], in [5] and in [6] was “inactive” each time. Also, the Potency result in test [7], in test [8], in test [9], in test [10], in test [11] and in [12] was “inactive” each time. The Potency result in test [13], in test [14], in test [16] and in test [17] was “inactive” throughout. Further, in [15], the call was inactive.

For `CCc1cccc(CC)c1N(COC)C(=O)CS(=O)(=O)O`, the Potency result in test [1], in [2], in test [3], in test [4], in test [5] and in test [6] was “inactive” throughout. The Potency entry in test [7], in [8], in test [9], in test [10], in [11] and in [12] was “inactive” in each case. For the same compound, the Potency entry in [13], in [14] and in [17] was “inactive” throughout. In test [15], the result was inactive.
